# From PubChem
# TMEM16A inh = mouse TMEM16A channel inhibition, primary screen; Q8BHY3; normalized B-score (activity score, 25-100; higher = stronger inhibition) at 10 µM; AID 588511; HEK293 TMEM16A/YFP iodide influx fluorescence, ionomycin; 1.2% of 310,000 active;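 active = ratio plate-corrected score three or more library SD toward inhibition, starting fluorescence score within five deviations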;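 note: score derived from kinetic fluorescence span divided by baseline fluorescence per well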
# KCNK3 block = human KCNK3 channel inhibition, primary screen | O14649 | CHO-KCNK3 thallium flux, FluxOR fluorescence; active compounds read low | B-score at 10 µM | 0.84% of 340,000 active | AID 602410;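 active = B-score under library mean minus 4 SD, starting fluorescence ratio at most library mean plus 5 SD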;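 note: more negative B-score means stronger inhibition of thallium flux through KCNK3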
# TMEM16A act = activators or potentiators of mouse TMEM16A chloride channel | B-score at 10 µM | HEK293 TMEM16A/YFP-H148Q/I152L, iodide quench fluorescence; active compounds read low | 0.3% of 340,000 active;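 active = fluorescence-ratio B-score plate-corrected deviation score at least 3 library SD below zero, with starting fluorescence score within 5 deviations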;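 note: channel opened by trigger with iodide after compound preincubation; score built on the fluorescence ratio of max minus min over baseline; more negative score means more quench and so TMEM16A activation or potentiation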
# KCNK9 inh = inhibitors of human KCNK9 two-pore domain potassium channel; Q9NPC2; HEK293 KCNK9, FluxOR thallium flux fluorescence; active compounds read low; B-score at 10 µM; 1.2% of 310,000 active;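 active = ratio B-score over 3 SD below the library mean, with starting fluorescence within 5 SD of its mean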;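 note: negative B-score means less thallium flux so channel inhibition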
# Target sequence (Q9NPC2 whole entry, looked up, the tested form may be a part): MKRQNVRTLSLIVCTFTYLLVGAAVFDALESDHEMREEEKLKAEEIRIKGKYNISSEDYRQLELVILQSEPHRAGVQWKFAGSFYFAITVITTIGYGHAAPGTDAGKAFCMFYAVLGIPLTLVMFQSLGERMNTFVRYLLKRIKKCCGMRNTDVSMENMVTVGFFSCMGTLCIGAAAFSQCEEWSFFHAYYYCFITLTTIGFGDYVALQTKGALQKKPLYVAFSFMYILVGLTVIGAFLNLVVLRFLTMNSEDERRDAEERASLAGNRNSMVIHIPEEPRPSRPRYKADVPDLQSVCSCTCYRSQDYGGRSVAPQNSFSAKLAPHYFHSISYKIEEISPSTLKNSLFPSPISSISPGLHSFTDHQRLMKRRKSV
# Kir21 inh = inhibitors of mouse Kir2.1 inward-rectifier potassium channel | P35561 | HEK293-Kir2.1, FluxOR thallium flux fluorescence; active compounds read low | B-score at 10 µM | 0.85% of 310,000 active;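 active = fluorescence ratio B-score at or below minus 3 SD of library scores, with starting-brightness B-score within 2 SD, cut at about -4.2 in these data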;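 note: channel flux triggered by added potassium and thallium sulfate stimulus; B-score of peak minus minimum fluorescence over baseline after thallium stimulus; more negative B-score means stronger Kir2.1 block with less thallium influx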
# * hit, by the source's call; i = inactive; · = not tested or not shown. A selection: hits, their analogues and other compounds. The true share with any hit is near 3.5%.
SMILES,TMEM16A inh,KCNK3 block,TMEM16A act,KCNK9 inh,Kir21 inh
COc1ccc2nc(NC(=O)CSc3nnc4n3C(C)(C)Cc3ccccc3-4)sc2c1,i,i,-7.98*,i,-0.03
O=C(O)CSc1nnc(Cn2cnc3ccccc32)n1CCc1ccccc1,i,i,i,i,0.76
COC(=O)c1ccc(-c2sc3nc(N4CCOCC4)c4c(c3c2N)CCCC4)o1,i,·,·,-9.17*,-0.4
COc1ccc(OC)c(/C=C2\SC(=S)N(N3CCOCC3)C2=O)c1,i,i,i,i,1.83
Cc1ccccc1NC(=O)c1ccc2c(c1)OCCO2,i,i,i,i,-2.48
O=C(NCc1ccccc1)C1=C[C@H](c2ccc3c(c2)OCO3)C[C@H](OCc2ccc(CO)cc2)O1,i,i,i,i,-0.64
CCCCC(=O)OCC(=O)N1N=C(c2c[nH]c3ccccc23)C(O)C1c1ccc(OC)cc1 (configuration not stated),25*,i,i,i,0.33
O=C(NN=C1CCCCC1)Nc1ccccc1Cl,i,i,i,i,-0.58
CCC/C(=N/Nc1ccc(Cl)cc1)c1cnnc(-c2ccccc2)n1,i,·,·,i,-0.01
Cc1ccc(-c2cc(C(=O)Nc3cc(C)ccc3O)no2)cc1,i,i,i,-7.8*,1.88
CC(SCc1ccccc1)C(=O)Nc1ccc(F)cc1 (configuration not stated),i,i,i,i,0.77
O=C(Cn1c(-c2ccccc2Cl)nc2ccccc21)Nc1cccc(Cl)c1,i,i,i,-7.48*,-0.82
CC(=O)Nc1ccc(OCC(O)CN2CCN(Cc3ccccc3)CC2)cc1 (configuration not stated),i,i,i,i,0.11
O=C(N/N=C/c1cccnc1)c1ccccc1OCc1ccc(Cl)cc1,i,·,·,-6.87*,0.18
COc1cc([N+](=O)[O-])ccc1NC(=O)NCC1CCN(Cc2ccc(Cl)cc2)CC1,i,i,i,i,-5.58*
COc1ccccc1NC(=S)NC(=O)Cc1ccc(Cl)cc1,i,i,i,i,-0.47
CCOc1c(OC(C)=O)ccc(/C=C2\N=C(SCC)SC2=O)c1[N+](=O)[O-],100*,i,i,i,2.05
COCC(C)NC(=O)c1cc2cccc([N+](=O)[O-])c2[nH]1 (configuration not stated),i,i,i,i,0.03
COc1cccc(-n2c(SCC(=O)Nc3cc(C)on3)nc3c([nH]c4ccccc43)c2=O)c1,i,i,i,i,0.32
CC(C)N1CCc2c(sc(NC(=O)c3ccc(C(=O)c4ccccc4)cc3)c2C(N)=O)C1,i,i,i,i,-0.61
Cc1ccc2cc(C)c(SCC(=O)NCC3CCCO3)nc2c1 (configuration not stated),i,i,i,i,-4.31*
CCOc1c(C)cnc2c1c(=O)n(Cc1ccc(Cl)cc1)c(=O)n2C,i,i,i,i,1.62
CC(NC(=O)COC(=O)c1ccco1)c1ccccc1 (configuration not stated),i,i,i,i,0.32
O=C(N/N=C/c1cn(Cc2ccccc2)c2ccccc12)c1ccncc1,100*,i,i,i,0.44
Cc1c(N=C(N)/N=C(\N)Nc2ccccc2)c(=O)n(-c2ccccc2)n1C,i,i,i,i,-0.18
SMILES,TMEM16A inh,KCNK3 block,TMEM16A act,KCNK9 inh,Kir21 inh
CC1CCN(CCCCOc2ccccc2-c2ccccc2)CC1,i,i,i,i,-9.65*
NCC/C=C1/c2ccccc2CSc2ccccc21,i,i,i,i,-4.35*
CN(CC(=O)NCCc1ccc(F)cc1)Cc1cccc(Cl)c1,i,i,i,i,-7.32*
CC(C)(Oc1ccc(Cl)cc1)C(=O)N/N=C/c1cn[nH]c1-c1ccccc1,i,i,i,-7.18*,0.57
O=C(/C=C/c1cc(Br)ccc1O)c1ccco1,i,-9.81*,i,i,-5.9*
Cn1c2ccccc2c2cc(/C=N/NC(=O)c3cc(O)cc(O)c3)ccc21,i,i,i,i,-1.13
COc1ccc(OC)c(CCNC(=O)CCc2cn(C)c3ccccc23)c1,i,i,i,i,-5.64*
O=C(Oc1cccc(NC(=O)c2ccco2)c1)c1ccc(Br)c(S(=O)(=O)N2CCCCC2)c1,i,i,i,-7.79*,-0.24
COc1ccc(CNCc2ccc3ccccc3c2)c(OC)c1,i,i,i,i,-8.54*
Cc1nc2c(C(=O)NCCC(C)C)c[nH]n2c(=O)c1Cc1ccccc1F,100*,i,i,i,2.56
CCCCC1CCC(C(=O)Nc2ccccc2N2CCOCC2)CC1 (configuration not stated),·,i,i,·,·
COc1cc(/C=C/C(=O)OCC(=O)N2CCC(C)CC2)ccc1O,i,i,i,i,0.19
O=C(c1cccc(S(=O)(=O)N2CCc3ccccc32)c1)N1CCN(c2ccccc2)CC1,·,-8.87*,i,·,·
O=C(Cn1c(=O)oc2ccccc21)Nc1ccc(S(=O)(=O)N2CCCCC2)cc1,i,i,-6.45*,i,0.63
Cc1nc(SCC(=O)NCCc2ccc(Cl)cc2)nc(C)c1C,i,i,i,i,-4.96*
OC(CSc1ccccc1Cl)CN1CCN(c2ccc(F)cc2)CC1 (configuration not stated),i,i,i,i,-1.51
Cc1ccc(-c2nnn(CCC(=O)NC3CCCC3)n2)cc1,i,i,i,i,-0.02
O=c1c2c(-c3ccccc3)csc2ncn1/N=C/c1cccc([N+](=O)[O-])c1O,25*,i,i,i,0.95
CSc1nc(N2CCOCC2)c2ccccc2n1,i,i,i,i,-0.02
Cc1cc(C)n(CCc2nc(-c3ccc(C(C)(C)C)cc3)cs2)n1,25*,i,i,i,-0.1
CSc1ccccc1NC(=O)CN(C)Cc1cccc(Cl)c1,i,i,-39.3*,-7.21*,-1.59
C[C@@H](C(=O)N1CCN(c2ccccc2)CC1)N1C(=O)C2CC=CCC2C1=O (some centres not stated),·,i,i,·,·
Cc1ccc(NS(=O)(=O)c2ccc(NC(=O)CSc3ccc(Cl)cc3)cc2)c(C)c1,25*,i,i,i,-0.07
